# Bioassay records: PubChem BioAssay, several laboratories
# tim10-1 inh = tim10-1 yeast growth inhibition. inhibition, % at 20 µM. AID 463190. actives 2.2% (n = 330,000). S. cerevisiae tim10-1 ts strain growth, BacTiter-Glo, 24 h;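 active = inhibition of at least 40%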;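 also: mutant grown at 25 °C; 0% = DMSO wells with yeast and 100% = wells holding no yeast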
# TIM10 inh = TIM10 yeast growth inhibition | actives 1.4% (n = 330,000) | S. cerevisiae TIM10 strain growth, BacTiter-Glo luminescence, 24 h | inhibition, % at 10 µM;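 active = inhibition of 40% or more at the single tested concentration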;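 also: wild-type TIM10 isogenic control strain grown at permissive 25 °C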
# PfHsp90 yeast 2 = growth inhibition of yeast expressing Plasmodium Hsp90; actives 0.32% (n = 310,000); S. cerevisiae expressing PfHsp90, BacTiter-Glo ATP, 48 h; yeast lacking PDR1 and PDR3 efflux regulators; inhibition, % at 9.4 µM;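 active = every replicate shows inhibition above about 80%, whatever the replicate mean, limit read from the data; inconclusive = mean inhibition reaches the set limit but some replicate falls short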;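 also: 0% = DMSO neutral controls and 100% = 20 µM radicicol positive controls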
# Rce1 inhib = blocks yeast Ras-converting enzyme | actives 0.27% (n = 290,000) | yeast membranes, quenched prenylated peptide cleavage fluorescence | calls only | AID 2563 | Q03530;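 active = fall in fluorescence gain of 50% or more versus controls, with final raw signal at or below 3038400; inconclusive = same 50% fall but final raw signal above 3038400; inactive = fall in fluorescence gain under 50%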;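 also: plate controls were neutral control wells for no effect and wells lacking membranes for full effect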
# Target sequence (Q03530 whole entry, looked up): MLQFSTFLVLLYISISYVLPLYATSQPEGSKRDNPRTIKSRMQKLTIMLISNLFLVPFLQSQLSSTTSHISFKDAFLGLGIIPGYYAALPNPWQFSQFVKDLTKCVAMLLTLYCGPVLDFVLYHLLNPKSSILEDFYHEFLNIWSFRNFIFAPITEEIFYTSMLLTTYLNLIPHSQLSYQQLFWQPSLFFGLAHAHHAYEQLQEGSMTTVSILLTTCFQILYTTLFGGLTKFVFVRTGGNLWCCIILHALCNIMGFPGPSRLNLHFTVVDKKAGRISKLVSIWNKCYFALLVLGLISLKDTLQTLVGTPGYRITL
# tim23-1 inh = tim23-1 yeast growth inhibition; inhibition, % at 20 µM; S. cerevisiae tim23-1 growth, BacTiter-Glo luminescence, 24 h; actives 1.3% (n = 330,000);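 active = growth inhibition of the mutant yeast at or above 50%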;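 also: temperature-sensitive mutant grown at 25 °C; plate controls were DMSO-treated mutant yeast for no effect and medium wells lacking yeast for full effect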
# tim10-1 confirm = confirmation of tim10-1 mutant yeast growth inhibitors. actives 56% (n = 7,400). shares compounds with tim10-1 inh. inhibition, % at 20 µM. S. cerevisiae tim10-1 ts strain growth, BacTiter-Glo, 24 h;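 active = inhibition of yeast growth at or above a set limit in either of two repeat tests at 20 µM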;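 also: tim10-1 mutant grown at permissive 25 °C to find synthetic lethal compounds; 0% = DMSO yeast wells and 100% = medium wells without yeast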
# tim10 confirm = confirmation of TIM10 yeast growth inhibitors | S. cerevisiae tim10 strain growth, BacTiter-Glo luminescence, 24 h | AID 463215 | inhibition, % at 10 µM | actives 63% (n = 4,600) | shares compounds with TIM10 inh;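 active = inhibition of yeast growth at or above a set limit in either of two replicates at 10 µM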;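 also: this counterscreen used the strain with wild-type TIM10; 0% = yeast with DMSO and 100% = medium wells lacking yeast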
# tim23-1 confirm = confirmation of tim23-1 mutant yeast growth inhibitors. shares compounds with tim23-1 inh. S. cerevisiae tim23-1 growth, BacTiter-Glo luminescence, 24 h. inhibition, % at 20 µM. actives 83% (n = 4,400). AID 463218;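 active = inhibition above about 39% in either of two replicate wells at 20 µM, limit read from the data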;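 also: temperature-sensitive tim23-1 mutant grown at 25 °C; 0% = DMSO wells with yeast and 100% = medium wells without yeast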
# An asterisk follows results filed as active; i = inactive; u = inconclusive; x = not tested or not shown. This is a sample that favours compounds with a hit; in the whole collection about 3.7% have one here.
SMILES,tim10-1 inh,TIM10 inh,PfHsp90 yeast 2,Rce1 inhib,tim23-1 inh,tim10-1 confirm,tim23-1 confirm,others
COc1cc(/C=N/NC(=S)NC2CC3CCC2C3)ccc1O (configuration not stated),42*,49*,-2,i,68*,24,52*,tim10 confirm=43*
Cc1ccc2oc(=O)c3cc(C(=O)NCCCN4CCN(C)CC4)sc3c2c1,14,-8,-13,i,-2,x,x,
CN(C)c1cccc(C(=O)OCC(=O)N(C)c2ccccc2)c1,48*,30,-75,i,52*,48*,50*,
CCCCN1C(=O)NC(NC(=O)c2ccco2)(C(F)(F)F)C1=O (configuration not stated),14,-1,7,i,8,x,x,
Cc1ccc(C(=O)N2c3ccccc3OCC2C)cc1 (configuration not stated),7,18,4,i,39,x,x,
COc1ccc(C(C[N+](=O)[O-])c2c(-c3ccccc3)cc3ccccn23)c(OC)c1 (configuration not stated),70*,60*,-9,i,73*,67*,91*,tim10 confirm=67*
Cc1csc2ncnc(N3CCN(C(=S)Nc4ccc(C(F)(F)F)cc4)CC3)c12,28,23,-21,i,21,x,x,
CC(C)(C)c1csc(NC(=O)c2ccccc2O)n1,84*,67*,-28,i,89*,84*,92*,tim10 confirm=72*
O=C(Nc1nc(-c2ccccn2)cs1)c1ccc(Br)s1,53*,23,126*,i,56*,34*,47*,
CCn1c(/C=C2\C(=O)N(C)c3ccccc32)nc2ccccc2c1=O,45*,43*,-17,i,52*,39*,52*,tim10 confirm=25
CCCCCCCCNC(=O)/C(C#N)=C/c1ccc2c(c1)OCCO2,36,28,-7,i,30,x,x,
CCOC(=O)C1CCCN(C(=O)c2cc3c(OC)c(OC)c(OC)cc3[nH]2)C1 (configuration not stated),1,-14,17,i,8,x,x,
COc1ccccc1-c1ccc(NC2CCCCC2)nn1,43*,29,4,i,52*,38*,41*,
O=[N+]([O-])c1ccccc1S(=O)(=O)n1nnc2ccccc21,8,6,3,i,8,x,x,
Cc1cc(NC(=S)Nc2ccc(C)c(Cl)c2)n[nH]1,46*,29,27,i,51*,27,39*,
S=C(NCCc1ccc(Cl)cc1)Nc1ccc(Cl)cc1Cl,50*,48*,17,i,60*,56*,66*,tim10 confirm=44*
Cc1ccc(C(C[N+](=O)[O-])c2c(-c3ccccc3O)[nH][nH]c2=O)cc1 (configuration not stated),44*,33,-49,i,66*,37*,56*,
CC(=O)/C=C/c1ccccc1Oc1c(F)c(F)nc(F)c1F,45*,26,0,i,54*,41*,40*,
O=C(Cc1c(F)cccc1Cl)Nc1nc2ccccc2s1,43*,48*,-33,i,55*,30*,63*,tim10 confirm=34*
CCOC(=O)c1c(C)[nH]c(C)c1S(=O)(=O)N(C)CC(=O)NCc1ccc(F)cc1,30,6,1,i,11,x,x,
Cc1[nH]n(-c2ccccc2)c(=O)c1N=Nc1ccc2c(c1)OCCO2,-11,0,-8,x,7,x,x,
Fc1cnc(N/N=C/c2ccc(-c3ccc(Br)cc3)o2)nc1N1CCOCC1,43*,33,-5,i,51*,24,33,
COc1ccccc1N1CCN(C(=O)c2cc3c(C)nc4ccccc4c3o2)CC1,49*,18,-9,i,54*,16,33,
NC(=O)C1CCN(c2nc(-c3ccc4c(c3)OCCO4)cs2)CC1,4,-6,x,x,14,x,x,
O=S(=O)(NC1CCCCC1)c1ccc(N2CCOCC2)nc1,-10,-6,-8,i,-5,x,x,
SMILES,tim10-1 inh,TIM10 inh,PfHsp90 yeast 2,Rce1 inhib,tim23-1 inh,tim10-1 confirm,tim23-1 confirm,others
Cc1cccc(NC(=S)NCc2ccc3c(c2)OCO3)c1,23,14,-2,i,36,x,x,
O=C1Nc2ccccc2/C1=C/C(=O)c1cccs1,51*,68*,-29,i,55*,60*,-42,tim10 confirm=93*
CCC(=O)NC(=S)Nc1ccc(Cl)cn1,27,21,1,i,39,x,x,
CCOC(=O)c1ccc(NC(=O)CC2NCCNC2=O)cc1 (configuration not stated),3,0,-4,i,8,x,x,
CC(=O)N(Cc1ccccc1)c1c(N)nc(N)[nH]c1=O,-6,6,-14,i,12,x,x,
O=C(Cc1cccs1)Nc1nc2c(s1)CCCC2,27,-8,x,i,27,x,x,
Cc1ccc(C)c(NC(=O)CN2C(=O)c3ccccc3C2=O)c1,-2,12,x,i,-5,x,x,
COc1ccccc1OCCN1CSC(=S)N(C)C1,42*,53*,-102,i,72*,31*,60*,tim10 confirm=-18
Clc1ccc(/C(Cc2nc3ccccc3[nH]2)=N\Nc2ccccc2)cc1,46*,56*,-30,i,53*,22,45*,tim10 confirm=56*
COc1cc(NC(=S)NC(=O)c2ccccc2F)ccc1NC(=O)c1cccs1,-21,-10,12,i,16,x,x,
COc1ccc2c(=O)c3c(=O)n(Cc4ccco4)c(-c4cc(OC)c(OC)c(OC)c4)nc3oc2c1,2,13,23,i,2,x,x,
COc1ccc(-n2nc(C(=O)NCC(=O)Nc3cccc(Cl)c3)c3ccccc3c2=O)cc1,-21,-2,11,i,-16,x,x,
COc1ccc(S(=O)(=O)N2CCCC(C(=O)NC3CC3)C2)cc1OC (configuration not stated),-13,-10,11,i,-5,x,x,
COc1ccc(N2CCC(CNC(=S)Nc3cccc(OC)c3)C2)cc1 (configuration not stated),-17,18,x,i,39,x,x,
COc1ccc(CNc2ccc3c(c2)ncn3-c2ccccc2OC)cc1,53*,64*,-5,x,61*,27,71*,tim10 confirm=62*
NC(=O)c1c(NC(=O)c2cccs2)sc2c1CCCCCC2,46*,23,-45,i,59*,12,58*,
O=C(N(c1ccccc1)c1ccccc1)N(c1ccccc1)c1ccccc1,46*,39,x,i,52*,22,41*,
CCOc1cccc(CNc2ccc(O)cc2)c1OCc1ccc(Cl)cc1Cl,42*,33,-4,i,62*,35*,54*,
